Inconclusive results are not listed. Activity calls are given as the source filed them. The call rests on the fitted dose curve; in most records, active means well fitted inhibition curve with a large enough effect; inconclusive means small, poorly fitted or top-dose-only effect; inactive means flat fitted curve, though single readings scatter. Where a SMILES comes first, the peptide text is derived from it. Bridges are numbered along the chain shown (N, C = ends). [ ]: non-standard residue; d: D form. hArg = N=C(N)NCCCC[C@H](N)C(=O)O; Mpa = O=C(O)CCS
Test system: CP262
Experiment: qHTS profiling for inhibitors of Plasmodium falciparum proliferation (AID 504749);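 further: 0% = DMSO vehicle and full inhibition = artemisinin control; nearly all actives have a fitted effect of over 60% in size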
Details: P. falciparum in erythrocytes, SYBR Green DNA, 72 h; series mostly up to 28.7 µM; activity, negative = inhibition: at the top concentration
Method in brief: (§1)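 P. falciparum-infected erythrocytes (0.3% parasitemia, 2.5% hematocrit final) were exposed to compounds for 72 h at 37 C in 5% CO2, then lysed with SYBR Green buffer overnight at room temperature; parasite DNA fluorescence was normalized to artemisinin and DMSO controls.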

| Structure (SMILES) | activity, negative = inhibition |
| --- | --- |
| O=C(Cn1ccnc1[N+](=O)[O-])NCCO | 0% (inactive) |
| Cc1c(C)c2c(c(C)c1OC(=O)c1cccnc1)CC[C@@](C)(CCC[C@H](C)CCC[C@H](C)CCCC(C)C)O2 | 0.901% (inactive) |
| CN(C/C=C/C#CC(C)(C)C)Cc1cccc2ccccc12 | 15.8% (inactive) |
| CCN(CC)CCc1nc(-c2ccccc2)no1 | -10.5% [at 12.8 µM] (inactive) |
| COc1nccnc1NS(=O)(=O)c1ccc(N)cc1 | 51.2% (inactive) |
| Cn1c([N+](=O)[O-])cnc1COC(N)=O | -0.557% (inactive) |
| COC(=O)c1ccc(O)cc1 | -1.44% (inactive) |
| COc1ccccc1OC(=O)Oc1ccccc1OC | 1.46% (inactive) |
| CN1CCCN=C1COC(=O)C(O)(c1ccccc1)C1CCCCC1 (stereo not drawn) | -25.6% (inactive) |
| O=C(/C=C/c1ccccc1)OCc1ccccc1 | -0.32% (inactive) |
| Cc1c(Cn2ccnc2)c2ccccc2n1CCC(=O)O | 1.93% (inactive) |
| NC(=O)[C@@H]1CSSCCC(=O)N[C@@H](CCCCN=C(N)N)C(=O)NCC(=O)N[C@@H](CC(=O)O)C(=O)N[C@@H](Cc2c[nH]c3ccccc23)C(=O)N2CCC[C@H]2C(=O)N1 ([Mpa][hArg]GDWPC-NH2; disulfide 1-7) | 0% (inactive) |
| N[C@@H](Cc1ccc(O)cc1)C(=O)O | 5.32% (inactive) |
| CC1CCc2cc(F)cc3c(=O)c(C(=O)O)cn1c23 (stereo not drawn) | -4.02% (inactive) |
| C[C@@H]1O[C@@H](OC[C@H]2O[C@@H](Oc3c(-c4ccc(O)c(O)c4)oc4cc(O)cc(O)c4c3=O)[C@H](O)[C@@H](O)[C@@H]2O)[C@H](O)[C@H](O)[C@H]1O | -0.152% (inactive) |
| Cc1onc(-c2ccccc2)c1-c1ccc(S(N)(=O)=O)cc1 | -6.73% (inactive) |
| COc1ccc(C(=O)NCc2ccc(OCCN(C)C)cc2)cc1OC | -0.744% (inactive) |
| Cc1ccsc1C(=CCCN1CCC[C@@H](C(=O)O)C1)c1sccc1C | 2.42% (inactive) |
| CCCCCCCC(=O)OCC(COC(=O)CCCCCCC)OC(=O)CCCCCCC | 0.609% (inactive) |
| CN/C(=C\[N+](=O)[O-])NCCSCc1csc(CN(C)C)n1 | 2.68% [at 12.8 µM] (inactive) |
| CCN1CC(CCN2CCOCC2)C(c2ccccc2)(c2ccccc2)C1=O (stereo not drawn) | 2.5% (inactive) |
| CCOC(N)=O | 6.28% (inactive) |
| Cc1c(NC(C)C)c(=O)n(-c2ccccc2)n1C | 3.24% (inactive) |
| O=C(OOC(=O)c1ccccc1)c1ccccc1 | 5.72% (inactive) |
| C=CCSCC1Nc2cc(Cl)c(S(N)(=O)=O)cc2S(=O)(=O)N1 (stereo not drawn) | 7.77% (inactive) |
| Cc1c(NC(=O)c2cccnc2)c(=O)n(-c2ccccc2)n1C | 1.57% [at 12.8 µM] (inactive) |
| CCCCCCCCCCC(CO)CCCCCCCC (stereo not drawn) | -0.377% (inactive) |
| CCOc1cc(NC(C)=O)ccc1C(=O)OC | 2.52% (inactive) |
| NS(=O)(=O)c1ccc(NC(=O)CCC(=O)O)cc1 | 0.506% (inactive) |

Test system: CP265
Experiment: as above
Details: P. falciparum in erythrocytes, SYBR Green DNA, 72 h; series mostly up to 28.7 µM; activity, negative = inhibition: at the top concentration
Method in brief: as §1

| Structure (SMILES) | activity, negative = inhibition |
| --- | --- |
| O=C(Cn1ccnc1[N+](=O)[O-])NCCO | 2.48% (inactive) |
| Cc1c(C)c2c(c(C)c1OC(=O)c1cccnc1)CC[C@@](C)(CCC[C@H](C)CCC[C@H](C)CCCC(C)C)O2 | 6.68% (inactive) |
| COc1ccc2cc(CCC(C)=O)ccc2c1 | -1.35% [at 12.8 µM] (inactive) |
| CN(C/C=C/C#CC(C)(C)C)Cc1cccc2ccccc12 | -3.12% (inactive) |
| CCN(CC)CCc1nc(-c2ccccc2)no1 | -25.7% [at 12.8 µM] (inactive) |
| COc1nccnc1NS(=O)(=O)c1ccc(N)cc1 | -6.07% (inactive) |
| Cn1c([N+](=O)[O-])cnc1COC(N)=O | 2.22% (inactive) |
| COC(=O)c1ccc(O)cc1 | -2.38% (inactive) |
| CC[N+](CC)(CC(=O)Nc1c(C)cccc1C)Cc1ccccc1 | -13.6% (inactive) |
| CC1CCN(CCCC(=O)c2ccc(F)cc2)CC1 | -4.94% (inactive) |
| COc1ccccc1OC(=O)Oc1ccccc1OC | 0.129% (inactive) |
| CN1CCCN=C1COC(=O)C(O)(c1ccccc1)C1CCCCC1 (stereo not drawn) | 0.219% (inactive) |
| O=C(/C=C/c1ccccc1)OCc1ccccc1 | 9.17% (inactive) |
| Cc1c(Cn2ccnc2)c2ccccc2n1CCC(=O)O | 5.15% (inactive) |
| NC(=O)[C@@H]1CSSCCC(=O)N[C@@H](CCCCN=C(N)N)C(=O)NCC(=O)N[C@@H](CC(=O)O)C(=O)N[C@@H](Cc2c[nH]c3ccccc23)C(=O)N2CCC[C@H]2C(=O)N1 ([Mpa][hArg]GDWPC-NH2; disulfide 1-7) | 13% (inactive) |
| N[C@@H](Cc1ccc(O)cc1)C(=O)O | 0.0495% (inactive) |
| CC1CCc2cc(F)cc3c(=O)c(C(=O)O)cn1c23 (stereo not drawn) | 0.468% (inactive) |

| Structure (SMILES) | activity, negative = inhibition |
| --- | --- |
| C[C@@H]1O[C@@H](OC[C@H]2O[C@@H](Oc3c(-c4ccc(O)c(O)c4)oc4cc(O)cc(O)c4c3=O)[C@H](O)[C@@H](O)[C@@H]2O)[C@H](O)[C@H](O)[C@H]1O | 4.04% (inactive) |
| Cc1onc(-c2ccccc2)c1-c1ccc(S(N)(=O)=O)cc1 | -0.474% (inactive) |
| COc1ccc(C(=O)NCc2ccc(OCCN(C)C)cc2)cc1OC | -2.34% (inactive) |
| Cc1ccsc1C(=CCCN1CCC[C@@H](C(=O)O)C1)c1sccc1C | -0.313% (inactive) |
| CCCCCCCC(=O)OCC(COC(=O)CCCCCCC)OC(=O)CCCCCCC | 10.2% (inactive) |
| CN/C(=C\[N+](=O)[O-])NCCSCc1csc(CN(C)C)n1 | 10.6% [at 12.8 µM] (inactive) |
| NS(=O)(=O)c1ccc(C(=O)O)cc1 | -0.677% (inactive) |
| CCOC(N)=O | 7.35% (inactive) |
| Cc1c(NC(C)C)c(=O)n(-c2ccccc2)n1C | 0.515% (inactive) |
| CCOc1ccc(C(=O)OCCN(CC)CC)cc1 | 1.39% (inactive) |
| O=C(OOC(=O)c1ccccc1)c1ccccc1 | 0.22% (inactive) |
| C=CCSCC1Nc2cc(Cl)c(S(N)(=O)=O)cc2S(=O)(=O)N1 (stereo not drawn) | 8.1% (inactive) |
| Cc1c(NC(=O)c2cccnc2)c(=O)n(-c2ccccc2)n1C | -10.5% [at 12.8 µM] (inactive) |
| CCCCCCCCCCC(CO)CCCCCCCC (stereo not drawn) | -0.252% (inactive) |
| CCOc1cc(NC(C)=O)ccc1C(=O)OC | 5.22% (inactive) |
| Cc1ncc(CO)c(CN)c1O | 8.6% (inactive) |
| NS(=O)(=O)c1ccc(NC(=O)CCC(=O)O)cc1 | 6.09% (inactive) |

Source: PubChem BioAssay (NCATS)
